Screening results (PubChem)
Only some compounds are listed: those with a hit (about 5.2% of all), similar ones and a draw of the others.
Tau fluor counter – counter-screen for tau fibril formation inhibitors; tau K18 P301L Alexa594 fluorescence, heparin fibrillization; Potency, µM (top dose mostly 57.7 µM), for the others: top-dose activity change, negative = decrease; 280,000 tested, 0.93% active; also: potency is read from the fitted curve at half-maximal effect; nearly all actives have a fitted effect of over 55% in size
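Human tau K18 P301L (15 uM unlabeled, 0.24 uM Alexa 594-labeled) in 100 mM sodium acetate pH 7 with 20 uM heparin, 6 hr at 37 C. ThT 30 uM added, 1 hr ambient; Alexa 594 FP and total fluorescence read at 555/632 nm.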
Coupling enz – coupling enzyme interference in Giardia aldolase counter-screen; coupling enzyme system counterscreen, AmpLite Red fluorescence; activity change, negative = inhibition, % at 58.2 µM, hits read low; 290,000 tested, 0.67% active; in the data active = activity change below about -30%
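Activity here indicates interference with the coupling reaction, not aldolase inhibition. Compounds at 57.5 uM final met coupling enzymes for 10 min at RT; substrate and AmpLite Red detection followed, with a 525/598 nm fluorescence read after 20 min.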
Tau fibril ThT – blocks human tau fibril formation measured by thioflavin T; AID 1460; recombinant tau K18 P301L (four-repeat tau fragment), heparin-induced fibrillization, ThT fluorescence; P10636; Potency, µM (series often up to 57.4 µM), without a hit: at the highest dose activity, negative = inhibition, actives largely listed as inhibitors; 270,000 tested, 2.1% active; also: potency is read from the fitted curve at half-maximal effect; nearly all actives have a fitted effect of over 55% in size
Target sequence (P10636 561-689 P618L limits assumed): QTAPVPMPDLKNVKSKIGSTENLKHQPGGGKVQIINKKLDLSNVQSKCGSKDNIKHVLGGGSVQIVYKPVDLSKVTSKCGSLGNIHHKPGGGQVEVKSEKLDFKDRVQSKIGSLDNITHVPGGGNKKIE
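Heparin-induced (20 uM) aggregation of recombinant human K18 P301L tau, 15 uM unlabeled with 0.24 uM labeled, pH 7 acetate buffer, 6 hr at 37 C with compound. Fibrils quantified by 30 uM ThT fluorescence after 1 hr ambient incubation.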
Sfp PPTase inh – blocks B. subtilis Sfp PPTase activity. Q9F4F7. Biochemical Sfp PPTase activity, qHTS. Potency, µM, inactives show largest response in the series, negative = inhibition, hits mostly inhibitors. 310,000 tested, 3.5% active;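 also: the enzyme is Sfp with the accession as filed and its product quenches rhodamine fluorescence; potency is read from the fitted curve at half-maximal effect; 0% = enzyme reaction without inhibitor and -100% = no enzyme wells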
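Fluorescence-quenching assay with 15 nM Sfp, 5 uM rhodamine-CoA and 12.5 uM BHQ-2-labelled ybbR peptide in pH 7.6 Hepes/MgCl2 buffer. Enzyme was pre-incubated with compound for 15 min at room temperature. Rate was taken from the 30-min fluorescence change (525/598 nm).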
Tau fibril FP – blocks human tau fibril formation measured by polarization | 280,000 tested, 0.39% active | AID 1468 | K18 P301L tau heparin fibrillization, Alexa594 FP, 6 h | Potency, µM (titrated, usually from 57.7 µM), for the others: at the top dose activity, negative = inhibition, actives largely listed as inhibitors | P10636; also: potency is read from the fitted curve at half-maximal effect; nearly all actives have a fitted effect of over 55% in size
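Compound effects on tau fibrillization are measured by Alexa 594 fluorescence polarization (ex 555, em 632 nm). K18 P301L tau is used at 15 uM with 0.24 uM labeled tracer, and 20 uM heparin induces aggregation over 6 hr at 37 C.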
* = called active by the depositor; ? = inconclusive; . = no result shown; ! = not confirmed by another sample; [ ] = another dose, or the depositor's remark. Unless noted, calls follow the shape of the dose curve; as a rule, active = well fitted curve in the direction sought with a large enough effect; inconclusive = small, poorly fitted or top-dose-only effect, or another doubt; inactive = no such curve, though single readings can be large; an effect the other way counts as inactive or inconclusive. Unless noted, % is scaled to controls: 0 for no effect and ±100 for the full control effect.

SMILES	Tau fluor counter	Coupling enz	Tau fibril ThT	Sfp PPTase inh	Tau fibril FP
Cc1noc(C)c1-c1cncnc1NCc1ccccc1	.	10	.	10%	.
CCOC(=O)c1cccnc1SCC(=O)Nc1ccc(C)cc1C	-3%	.	-5%	.	2%
CCCC[C@H](NC(=O)[C@H](CC(C)C)NC(=O)CNC(=O)[C@@H](NC(=O)[C@H](Cc1ccccc1)NC(=O)[C@H](CO)NC(=O)[C@@H](N)CC(=O)O)C(C)C)C(N)=O	.	0	.	-3%	.
CC(=O)Nc1ccc(NS(=O)(=O)c2c(Cl)cccc2Cl)cc1	-15%	-5	-6%	79µM*	-2%
O=C(O)c1ccc(CSc2nnc(-c3ccco3)n2-c2ccccc2)cc1	-6%	-2	-7%	-13%	2%
O=C(O)CCc1ccc(-c2ccc(Br)cc2)n1Cc1ccco1	-9%	12	?	-1%	-8%
CCCCCCOc1ccc(C2C(=O)N(C3CCCCC3)CC(=O)N2C2CCCCC2)cc1 (stereo not drawn)	-3%	.	-11%	.	-5%
CCOC(=O)c1c(C)[nH]c(N=Nc2ccc(C)cc2C)c1C	?	-22	6.3µM*	?	13%
CC1CCC/C(=C\Nc2ccc(C(=O)O)c(O)c2)C1=O (stereo not drawn)	-6%	-1	-14%	50µM*	7%
CCC(c1nnnn1Cc1ccco1)N(CCc1ccccc1)Cc1cc2cc(C)ccc2[nH]c1=O (stereo not drawn)	-16%	-3	?	18µM*	1%
CCOC(=O)c1ccc(NC2=CC(c3ccc(F)cc3)N(c3ccc(C(=O)OCC)cc3)C2=O)cc1 (stereo not drawn)	-5%	.	1%	.	-5%
CCOc1cccc(-c2c(C(=O)N/N=C(\C)c3ccccn3)nnn2-c2nonc2N)c1	.	.	.	32µM*	.
CCC(=O)OCCNc1cc(Sc2nc3ccccc3[nH]2)c2nonc2c1[N+](=O)[O-]	?	-2	8.9µM*	18µM*	?
O=C(O)/C=C/C(=O)NNc1ncnc2ccccc12	-11%	1	?	56µM*	-1%
Cc1nc(N2CCN(Cc3ccc(Cl)cc3)CC2)c2oc3ccccc3c2n1	-6%	-1	?	22µM*	-2%
CC(C)C(=O)NC(=S)/C=C1/N(C)c2ccccc2C1(C)C	?	-3	?	?	10%
CC(C)S(=O)(=O)c1csc(NC(=O)Nc2ccc(Cl)cc2)c1	16µM*[quencher]	-5	-4%	-21%	?
CCOc1ccc(C2=CSC3=NCCN23)cc1[N+](=O)[O-]	.	-13	.	-10%	.
CCOC(=O)c1c(NC(=O)Nc2ccc(Cl)cc2)sc(C)c1C	-23%	-2	-5%	14%	3%
Cc1ccc2c(c1)c1c(c(=O)n(-c3cccc(Cl)c3)c(=O)n1CC(=O)c1ccc(Cl)cc1)n2C	-11%	.	-2%	.	-4%
Cc1ccc(NC(=O)N2CCN(c3nnc(C)c4c(C)n(-c5ccccc5)nc34)CC2)c(Cl)c1	-1%	.	-10%	.	-4%
O=[N+]([O-])c1ccc(O)c(C=Nc2ccc3oc(Cc4ccc(Cl)cc4)nc3c2)c1	?	-35*	?	28µM*	-12%
O=C(CN1C(=O)/C(=C2\SC(=S)N(C3CCS(=O)(=O)C3)C2=O)c2ccccc21)Nc1ccccc1 (stereo not drawn)	?	0	?	28µM*	10%
Cc1ccc(/C=C2\SC(=S)N(Cc3ccccc3)C2=O)o1	?	-16	16µM*	?	?
Nc1nnc(CC(=O)N/N=C/c2ccc(-c3ccc(F)cc3)o2)s1	9%[0.0958 µM]	-2	.	-15%	4%[0.0958 µM]
SMILES	Tau fluor counter	Coupling enz	Tau fibril ThT	Sfp PPTase inh	Tau fibril FP
Nc1c(C(=O)NCC2CCCO2)sc2nc3c(c(-c4ccco4)c12)CC/C3=C\c1ccco1 (stereo not drawn)	?	-16	16µM*	32µM*	?
Cc1cccc(CNc2cc(-c3ccccc3C)ncn2)c1	-9%	0	-12%	-25%	4%
O=C(CC(Sc1ccc(Br)cc1)C(=O)O)c1ccc(Br)cc1 (stereo not drawn)	.	3	.	35µM*	.
O=C(N/N=C/c1ccc(O)cc1)c1cccc(N/N=C/c2ccc(O)cc2)c1	14µM*[quencher]	-2	5µM*	5%	5%
Nc1ccc(O)cc1C(=O)OCC(=O)C12CC3CC(CC(C3)C1)C2	?	-47*	-13%	-1%	14%
CCOc1cc(C2C(C(=O)OC)=C(C)NC3=C2C(=O)c2ccccc23)c(Br)cc1O (stereo not drawn)	14µM*[quencher]	.	5µM*	.	11%
COc1ccccc1C(=O)NCC(=O)NNc1ncnc(N)c1[N+](=O)[O-]	4%	-2	-16%	7.1µM*	4%
CO[C@H]1C[C@@H]2CC[C@@H](C)[C@@](O)(O2)C(=O)C(=O)N2CCCC[C@H]2C(=O)O[C@H]([C@H](C)C[C@@H]2CC[C@@H](O)[C@H](OC)C2)CC(=O)[C@H](C)C=C(C)[C@@H](O)[C@@H](OC)C(=O)[C@H](C)C[C@H](C)C=CC=CC=C1C	6%	-2	?	79µM*	?
Cc1ccc(CNC(=O)CN2C(=O)CCn3nc(-c4ccccc4)cc32)cc1	-6%	.	3%	.	?
CCCN(CCC)C(=O)Cn1c(=O)n(-c2ccccc2)c(=O)c2c3c(sc21)CCCC3	-11%	.	-6%	.	-1%
O=C(CSc1nccn1Cc1ccccc1)Nc1ccc2c(c1)OCO2	-8%	.	0%	.	-1%
CC(=O)NC(c1ccc2ccccc2c1)c1ccc2cccnc2c1O (stereo not drawn)	.	0	.	-13%	.
Cc1ccc(-n2ncc3c(Nc4ccc5c(c4)OCCO5)ncnc32)cc1Cl	?	.	?	.	-15%
COc1ccc(C(=O)/C=C/c2ccccc2F)c(OC(=O)c2ccc([N+](=O)[O-])cc2)c1	?	-2	?	9%	11%
CN(C1=C(N2CCCCC2)C(=O)c2ccccc2C1=O)c1ccccc1	?	-27	?	-10%	4%
CCC(C)(C)n1nnnc1C(c1cc2cc(C)cc(C)c2[nH]c1=O)N1CCN(Cc2ccc3c(c2)OCO3)CC1 (stereo not drawn)	-7%	-1	-14%	63µM*	3%
Cc1cccc(-c2noc(CN(C(=O)COc3ccc(Br)cc3C)C(C)C)n2)c1	?	.	-21%	.	-12%
CN(c1ccccc1)S(=O)(=O)c1nnc(NC(=O)c2ccccc2)s1	-10%	.	?	.	-1%
CSc1ccc(CN2CCC(C(=O)NCc3ccc(C)cc3)CC2)cc1	1%	-1	4%	56µM*	6%
FC(F)(F)c1cccc(NC(=S)NNC(=S)Nc2ccc(Cl)cc2)c1	8.9µM*[quencher]	-2	.	25µM*	?
